{"source": "PubChem BioAssay (NCI)", "note": "This is part of a sample that, as a whole, favours compounds with a hit. Of some 83,000 tested, about 20% had one in any assay.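 Compound tested at a single concentration for 48 hours in 96-well plates; a percent growth value below 10 was scored as active.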 The source made the active and inactive calls."}
{"system": "HL-60(TB) leukemia", "assay": "NCI-60 one-dose screen, 48 h (100 = growth as untreated, 0 = no growth, -100 = all killed)", "conditions": "10 µM unless noted"}
{"compound": "CCCCNC(=O)NS(=O)(=O)c1ccc(N2N=C(c3cc(C)ccc3C)CC2c2cc(OC)c(OC)c(OC)c2)cc1", "note": "(centres undefined)", "growth": "-16.1% (active)"}
{"compound": "CSc1nc2[nH]ncc2c(=O)[nH]1", "growth": "114% (inactive)"}
{"compound": "COc1cc(NCC(O)CN(CC(C)C)CC(C)C)c2ncccc2c1", "note": "(centres undefined)", "growth": "62.7% (inactive)"}
{"compound": "Nc1nnc2cc(Cl)ccc2n1", "growth": "145% (inactive)"}
{"compound": "C[n+]1cc2cc3c(cc2c2ccccc21)OCO3", "growth": "87.5% (inactive)"}
{"compound": "CCCCNc1cc(C(=O)O)cc(S(N)(=O)=O)c1Oc1ccccc1", "growth": "107% (inactive)"}
{"compound": "CC(=O)C1CC(C)CCC1C(C)C", "note": "(centres undefined)", "growth": "58.7% (inactive)"}
{"compound": "CCOc1ccc(-c2cnnn2-c2nonc2-n2cccc2)cc1", "growth": "-23.8% (active)"}
{"compound": "Oc1ccccc1O", "growth": "55.8% (inactive)"}
{"compound": "Cc1[nH]nc2ccc3nc(-c4ccc5[nH]ncc5c4)c4c(c3c12)CCCC4", "growth": "-15.5% (active)"}
{"compound": "C=C(CC(=O)OC)C(C)=O", "growth": "95.8% (inactive)"}
{"compound": "COc1cc(/C=C/c2cc(/C=C/c3ccc(O)c(OC)c3)n(-c3c(C)cccc3C)c(=O)n2)ccc1O", "growth": "6.05% (active)"}
{"compound": "COC(=O)[C@@H](NC(=O)NC(=O)NC(=O)CI)C(C)C", "growth": "77.9% (inactive)"}
{"compound": "COc1cc(/C=C/c2cn[nH]c2-c2ccc(C)cc2)cc(OC)c1OC", "growth": "4.76% (active)"}
{"compound": "Cc1ccc(N(CSc2ccc(Cl)cc2)CSc2ccc(Cl)cc2)cc1", "growth": "-46.7% (active)"}
{"compound": "O=C1/C(=C/c2cn(-c3ccccc3)nc2-c2ccccc2)SC(=S)N1c1ccccc1", "growth": "103% (inactive)"}
{"compound": "Cn1c(-c2ccccc2)cc(=O)n1-c1ccccc1", "growth": "109% (inactive)"}
{"compound": "NCCCNc1nc2ccccc2c2c(=O)c3cccc(Cl)c3sc12", "growth": "-45% (active)"}
{"compound": "COc1ccc(C(=O)c2cc3c(N)c(C(=O)Nc4ccc(Br)cc4)sc3nc2C)cc1", "growth": "80.2% (inactive)"}
{"compound": "Cc1ccncc1C(N)=O", "growth": "-80.7% (active)"}
{"compound": "COc1ccc(C(=O)Nn2c(NCC(=O)N3c4ccccc4Sc4ccccc43)nnc2-c2ccc(O)cc2)cc1", "growth": "94.3% (inactive)"}
{"compound": "Cc1cc(NC(=O)CNc2nc(Oc3ccc(F)cc3)nc(-c3ccc(F)cc3)n2)ccc1Cl", "growth": "96.4% (inactive)"}
{"compound": "O=C(Nc1ccc(-n2cc(-c3ccncc3)c(-c3ccc(Cl)c(O)c3)n2)cc1)Nc1cc(C(F)(F)F)cc(C(F)(F)F)c1", "growth": "2.94% (active)"}
{"compound": "CC[C@H](CO)Nc1nc(NCc2ccccc2)n2ncc(C(C)C)c2n1", "growth": "-38.2% (active)"}
{"compound": "N#Cc1c(N)nc(Cl)c(C#N)c1C(=O)c1ccccc1", "growth": "6.29% (active)"}
{"compound": "CCOc1ccc(/C=N\\N=C\\c2ccc(OCC)cc2)cc1", "growth": "76.6% (inactive)"}
{"compound": "COc1ccc(/C(=C2/O[C@@H]([C@H]3COC(C)(C)O3)[C@H]3OC(C)(C)O[C@@H]23)c2cc(OC)c(OC)c(OC)c2)cc1O", "growth": "-0.369% (active)"}
{"compound": "COc1cc(CN2CCO[C@H](COc3cccc(F)c3)C2)ccc1Cl", "growth": "26.3% (inactive)"}
{"compound": "COC(=O)C1=Nc2ccc(F)cc2/C1=C/c1sc(=S)[nH]c1O", "growth": "-28.8% (active)"}
{"compound": "O=C1/C(=C/c2cccc(F)c2)CN(C(=O)C(Cl)Cl)C/C1=C\\c1cccc(F)c1", "growth": "-41.6% (active)"}
{"compound": "CC(=O)Nc1ccc(-c2ccc3c(c2)NC(=O)/C3=C\\c2ccc[nH]2)cc1", "growth": "95.5% (inactive)"}
{"compound": "CCCSc1ccc2nc(NC(=O)OC)[nH]c2c1", "growth": "7.7% (active)"}
{"compound": "O=C(Nc1ccccc1)Nc1ccc(C(=O)/C=C/c2ccc(N3CCCC3)cc2)cc1", "growth": "35.2% (inactive)"}
{"compound": "O=C(NCc1ccco1)Nc1cccc2c(NC(=O)NCc3ccco3)cccc12", "growth": "66.5% [100 µM] (inactive)"}
{"compound": "Cc1csc(NC(=O)c2sc3nc(-c4cccs4)ccc3c2N)n1", "growth": "105% (inactive)"}
{"compound": "Nc1ncnc2c1N=C(c1ccc([N+](=O)[O-])cc1)CC(c1ccc3c(c1)OCO3)N2", "note": "(centres undefined)", "growth": "105% (inactive)"}
{"compound": "COc1cc([C@@H]2c3cc4c(cc3C(OC3O[C@@H]5COC(C)O[C@H]5[C@H](O)[C@H]3O)C3COC(=O)[C@@H]32)OCO4)cc(OC)c1O", "note": "(some centres undefined)", "growth": "-2.39% (active)"}
{"compound": "O=C1C(=O)c2ccc(Br)cc2-c2cc(Br)ccc21", "growth": "-14.5% (active)"}
{"compound": "CCCNNC(=O)c1ccc(CNC(=O)/C=C/c2ccccc2)cc1", "growth": "33.4% [2.5 µM] (inactive)"}
